SENP8 block-1 – human SENP8 protease inhibitors, primary screen, biochemical, fluorescence, Nedd8 protein substrate, uHTS; Sentrin-specific protease 8 (Homo sapiens), Q96LD8; 360,000 compounds, 0.64% hits; recombinant SENP8; inhibition, % at 20 µM; AID 602440, 2012; in the data active = inhibition mostly above about 40%, no sharp cut-off; inactive = mostly below about 27%
Target sequence (Q96LD8 whole entry, looked up): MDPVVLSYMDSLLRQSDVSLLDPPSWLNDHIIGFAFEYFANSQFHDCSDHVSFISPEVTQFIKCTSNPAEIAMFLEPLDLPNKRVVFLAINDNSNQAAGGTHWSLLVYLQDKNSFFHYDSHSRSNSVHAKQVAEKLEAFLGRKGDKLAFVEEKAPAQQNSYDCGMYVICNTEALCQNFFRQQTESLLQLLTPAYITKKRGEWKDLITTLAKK
SENP8 block-2 – SENP8 protease inhibitors, primary screen, biochemical, luminescence. Sentrin-specific protease 8 (Homo sapiens), Q96LD8. inhibition, % at 10 µM. purified SENP8, Z-RLRGG-aminoluciferin cleavage. 330,000 compounds, 1.2% hits; in the data active = inhibition above about 50%
SENP7 block – SENP7 protease inhibitors, primary screen, biochemical, luminescence, uHTS; inhibition, % at 5 µM; 330,000 compounds, 1.5% hits; recombinant SENP7, Z-RLRGG-aminoluciferin luminescence, 40 min; Sentrin-specific protease 7 (Homo sapiens), Q9BQF6;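 active = inhibition above about 50% at the single test dose, limit read from the data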
Target sequence (Q9BQF6 706-1050 limits assumed): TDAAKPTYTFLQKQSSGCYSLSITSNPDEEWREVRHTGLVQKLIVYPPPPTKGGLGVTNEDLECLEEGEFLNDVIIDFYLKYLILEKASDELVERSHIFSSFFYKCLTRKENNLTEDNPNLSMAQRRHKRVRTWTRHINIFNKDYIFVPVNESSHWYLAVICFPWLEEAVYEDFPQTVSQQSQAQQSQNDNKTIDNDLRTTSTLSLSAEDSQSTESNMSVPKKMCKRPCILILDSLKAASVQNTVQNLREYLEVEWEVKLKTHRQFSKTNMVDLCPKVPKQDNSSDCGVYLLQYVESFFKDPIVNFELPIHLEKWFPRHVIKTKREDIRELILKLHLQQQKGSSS
PPC-1+TRAIL kill – compounds killing PPC-1 cancer cells with TRAIL present, primary screen, TRAIL potentiator project, ATPLite luminescence, uHTS; PPC-1 cells + TRAIL, ATPLite viability luminescence; cell killing (% activity), % at 4 µM or 5 µM; 220,000 compounds, 0.41% hits;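 active = cell killing above 50% in the first pass at 4 µM, then a duplicate retest at 5 µM averaging 50% or more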
SENP6 inh – SENP6 protease inhibitors, primary screen, biochemical, luminescence, uHTS | Recombinant SENP6 catalytic domain, aminoluciferin luminescence | inhibition, % at 10 µM | 330,000 compounds, 1.8% hits | AID 2599, 2010;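 active = inhibition above about 50% at the single tested dose, limit read from the data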
C8 TRAIL sens – viability loss with TRAIL in NB7+C8 cells, primary screen, TRAIL sensitizer project, cell-based, ATPlite luminescence; inhibition (viability loss, TRAIL sensitization), % at 10 µM; 360,000 compounds, 1% hits;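 active = compounds causing at least 50% loss of cell viability in the single-dose screen, relative to plate controls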
Of the large screens only hits and unclear results are named; the others gave an inactive call; ! = not active in a repeat. A selection: hits, their analogues and other compounds. The true share with any hit is near 3%.

COc1ccc(/C=C2/Sc3ccc(C(=O)NCCN4CCCCCC4)cc3NC2=O)cc1	C8 TRAIL sens 79 (no result: PPC-1+TRAIL kill)
CCOC(=O)CSc1nnc(NC(=O)c2ccc3c(c2)OCO3)s1	C8 TRAIL sens 70 (no result: PPC-1+TRAIL kill)
CCOC(=O)c1c(NC(=O)COc2ccccc2OCC)sc2c1CC(C)(C)NC2(C)C	C8 TRAIL sens 91 (no result: PPC-1+TRAIL kill)
CN(C)CCNC(=O)c1cccc(-c2cc(NC=O)c3ncc(-c4cccc(C(F)(F)F)c4)n3c2)c1	C8 TRAIL sens 79 (no result: SENP8 block-2, SENP7 block, PPC-1+TRAIL kill, SENP6 inh)
Cc1cc2ccccn2c1C(=O)c1ccc(N/N=C/c2ccc(C(=O)O)cc2)c([N+](=O)[O-])c1	SENP8 block-1 66 (no result: SENP8 block-2, SENP7 block, SENP6 inh)
O=C(Nc1ccc2c(c1)OCO2)c1cc(C2CCCCN2C(=O)c2ccc(Cl)cc2)on1 (centres undefined)	none (no result: SENP8 block-2, SENP7 block, PPC-1+TRAIL kill, SENP6 inh)
Cc1ccc(C)c(C(=O)O/N=C(\N)c2ccc(Br)cc2)c1	C8 TRAIL sens 78
CCn1c(C)nc2cc(C(=O)N/N=C/c3ccc(N4CCOCC4)cc3)ccc21	none
CCOc1ccc(CN(C)C(=O)CNC(=O)C2CCCCC2)cc1	none (no result: PPC-1+TRAIL kill)
COc1cc(/C=C(\C#N)c2nc3ccccc3[nH]2)cc(OC)c1O	none (no result: SENP8 block-2, SENP7 block, SENP6 inh)
O=C(Nc1ccccc1C(=O)N/N=C/c1ccccc1)c1ccco1	none (no result: PPC-1+TRAIL kill)
CC(=NNc1ccc2ccccc2n1)c1ccccc1O	C8 TRAIL sens 76.9 (no result: SENP8 block-2, SENP7 block, PPC-1+TRAIL kill, SENP6 inh)
CC(=O)Oc1ccc2oc(/C=C/N(C)C)c([N+](=O)[O-])c2c1	none
CCOC(=O)/C(N=Nc1ccc(C(=O)O)cc1[N+](=O)[O-])=C(\C)O	none
CCN1/C(=C/C=C/c2oc3ccc(-c4ccccc4)cc3[n+]2CC)Oc2ccc(-c3ccccc3)cc21	PPC-1+TRAIL kill 57.0, C8 TRAIL sens 79.3
Nc1nc2ccccc2n1C(=O)c1ccco1	none (no result: SENP8 block-2, SENP7 block, SENP6 inh)
Cc1cccc(C)c1NC(=O)CSc1nnc(-c2ccco2)c(-c2ccco2)n1	SENP8 block-1 60
CN(C(=S)NC(=O)c1ccc(Cl)cc1)C1CCCCC1	C8 TRAIL sens 50 (no result: PPC-1+TRAIL kill)
Cc1ccc2sc(N(CCCN(C)C)C(=O)CCS(=O)(=O)c3ccccc3)nc2c1C	C8 TRAIL sens 51 (no result: PPC-1+TRAIL kill)
CCOc1cc(-n2cnnn2)c(OCC)cc1NC(=O)c1cnccn1	none
COc1ccc(N(C(=O)CCl)C(C(=O)NCCc2ccccc2)c2cccs2)cc1Cl (centres undefined)	PPC-1+TRAIL kill 89.2, C8 TRAIL sens 94.8 (no result: SENP8 block-2, SENP7 block, SENP6 inh)
CCCCCCCCN1C(=O)[C@H](CC(=O)N2CCC(c3ccccc3)CC2)C[C@@]2(C(=O)OC)CC(C)(C)CC=C12	none (no result: SENP8 block-2, SENP7 block, PPC-1+TRAIL kill, SENP6 inh)
CC(C)=CCC/C(C)=C/CNC(=O)C[C@H]1C[C@H](C(=O)N2CCOCC2)[C@@]2(CCC3CCCC3)c3[nH]c4cc(CCC(=O)N(C)C)ccc4c3CCN2C1=O	none (no result: SENP8 block-2, PPC-1+TRAIL kill, SENP6 inh)
COc1ccc(Cl)cc1C(=O)Nc1ccc2c(c1)OCCO2	C8 TRAIL sens 52 (no result: PPC-1+TRAIL kill)
COC(=O)c1c(-c2ccccc2)csc1NC1=NS(=O)(=O)c2ccccc21	C8 TRAIL sens 73.5
C(=N\Nc1nncc2ccccc12)/c1ccccn1	C8 TRAIL sens 81 (no result: PPC-1+TRAIL kill)
O=C(Nc1ccc2ccccc2c1)c1ccccc1Cl	none (no result: SENP8 block-2, SENP7 block, PPC-1+TRAIL kill, SENP6 inh)
CCOC(=O)c1c(C)oc2c1C(=O)c1ccccc1C2=O	none
Nc1cc(C(=O)O)c(N)c2c1C(=O)c1ccccc1C2=O	SENP8 block-1 51.2, SENP6 inh 58.7
Nc1cccc(C2=Nc3cccc4cccc(c34)N2)c1	SENP8 block-1 45.7 (no result: SENP8 block-2, SENP7 block, SENP6 inh)
CC(NS(=O)(=O)c1ccc(Br)cc1)C(=O)NCCc1ccccc1 (centres undefined)	none
Cc1ccc(C(=O)NCC(=O)OCc2nnc(-c3ccc([N+](=O)[O-])cc3)o2)s1	none (no result: PPC-1+TRAIL kill)
COc1ccccc1OCC(=O)NCC1CCCN(Cc2cnn(C(C)C)c2)C1 (centres undefined)	none (no result: PPC-1+TRAIL kill)
CCOCCCNC(=O)c1ccc(OC2CCN(C(C)=O)CC2)c(OC)c1	none (no result: PPC-1+TRAIL kill)
Cc1cc(C(=O)Cn2nc(C(=O)O)c3ccccc3c2=O)c(C)n1-c1ccccc1	C8 TRAIL sens 76
Cc1ccc(C(=O)COC(=O)c2ccc3c(c2)C(=O)N(c2cccc4ncccc24)C3=O)cc1	C8 TRAIL sens 51.2
CCOc1ccc(OCC)c(NC(=O)C2CCN(c3nn4c(=O)cc(C)nc4s3)CC2)c1	C8 TRAIL sens 67
O=C(O)c1cc(-c2ccc(-c3ccc(F)cc3)o2)nc2ccccc12	C8 TRAIL sens 59 (no result: PPC-1+TRAIL kill)
NC(=Nc1c([N+](=O)[O-])cnc2ccccc12)N1CCOCC1	none (no result: SENP8 block-2, SENP7 block, PPC-1+TRAIL kill, SENP6 inh)
COc1ccccc1/C=N/Nc1cc(C)nc2ccc(C)cc12	none (no result: PPC-1+TRAIL kill)
Cc1cc(=O)n2[nH]c(N)c(N=Nc3ccccc3F)c2n1	SENP8 block-2 85.4, SENP7 block 85.7, SENP6 inh 93.9
Cn1ccc2c(-c3cccc(C=O)c3)cc3c(c21)C1CCC3O1 (centres undefined)	none (no result: SENP8 block-2, SENP7 block, PPC-1+TRAIL kill, SENP6 inh)
Cc1ccnc(NC(=S)NC(=O)c2ccco2)c1	C8 TRAIL sens 53
CC1(C(=O)NCCC#N)CCN1C(=O)C1(c2ccccc2)CCCC1 (centres undefined)	none (no result: SENP8 block-2, SENP7 block, PPC-1+TRAIL kill, SENP6 inh)
Cc1nc(C(F)(F)F)ccc1C(=O)N1CCCC(C(=O)O)CC1 (centres undefined)	none (no result: SENP8 block-2, SENP7 block, PPC-1+TRAIL kill, SENP6 inh)
COc1ccc(/C=N/NC(=O)CNC(=O)c2ccncc2)cc1	none (no result: PPC-1+TRAIL kill)
COc1ccccc1N1CCN(C(c2ccc(N(C)C)cc2)c2nnnn2CCc2ccccc2)CC1 (centres undefined)	SENP8 block-1 46.6
Cc1cc(C)c(S(=O)(=O)n2c([N+](=O)[O-])cnc2C)c(C)c1	none
CC(C)CCn1cnc2c([nH]c3cccc(Cl)c32)c1=O	C8 TRAIL sens 51.8
CCOc1ccc(-c2cccc(NC(=O)c3ccc(Br)o3)c2)nn1	none (no result: PPC-1+TRAIL kill)
CC(C)c1ccc(OCc2ccc(C(=O)O)o2)cc1	SENP8 block-2 87, SENP7 block 77, SENP6 inh 95
CCC(=O)Nc1ccc(C2C(=O)c3ccccc3C2=O)cc1	C8 TRAIL sens 72.6 (no result: PPC-1+TRAIL kill)
Oc1c(CN2CCCCC2)cc(Br)c2cccnc12	SENP8 block-1 53.1, C8 TRAIL sens 50.6
CC(NC(=O)Nc1nnc(C(F)(F)F)s1)(C(F)(F)F)C(F)(F)F	C8 TRAIL sens 51.0
Cc1ccc2c(c1C)-c1c(ccc(C)c1C)C(=O)C2=O	C8 TRAIL sens 58 (no result: SENP8 block-2, SENP7 block, PPC-1+TRAIL kill, SENP6 inh)
O=C(NC(=S)Nc1ccccc1)c1cccs1	none (no result: PPC-1+TRAIL kill)
C(=N\Nc1nc2ccccc2s1)/c1ccc2c(c1)OCO2	SENP8 block-2 55.1, SENP7 block 88.6, SENP6 inh 66.7
CC1=NNC(=O)/C1=C\c1cn(-c2ccccc2)nc1-c1ccccc1	C8 TRAIL sens 63.0 (no result: SENP8 block-2, SENP7 block, SENP6 inh)
CNC(=S)NN=C(C)CCCC(C)=NNC(=S)NC	none (no result: SENP8 block-2, SENP7 block, PPC-1+TRAIL kill, SENP6 inh)

From PubChem
